From PubChem
Shown are actives, neighbours in structure and some others; about 1.7% of the full set was active somewhere.
RecA splice inh: Mtb RecA intein splicing inhibitors, primary screen, biochemical, fluorescence, HTS; Protein RecA (Mycobacterium tuberculosis (strain ATCC 25618 / H37Rv)), P9WHJ3; inhibition, % (concentration not given with the values); AID 2221, 2009; 290,000 compounds, 0.75% hits; cell-free RecA intein splicing; in the data active = inhibition above about 30%; inconclusive = no clear call, values can overlap the other calls;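 also: 0% = vehicle wells and 100% = reference inhibitor control wells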
Target sequence (P9WHJ3 whole entry, looked up, canonical isoform): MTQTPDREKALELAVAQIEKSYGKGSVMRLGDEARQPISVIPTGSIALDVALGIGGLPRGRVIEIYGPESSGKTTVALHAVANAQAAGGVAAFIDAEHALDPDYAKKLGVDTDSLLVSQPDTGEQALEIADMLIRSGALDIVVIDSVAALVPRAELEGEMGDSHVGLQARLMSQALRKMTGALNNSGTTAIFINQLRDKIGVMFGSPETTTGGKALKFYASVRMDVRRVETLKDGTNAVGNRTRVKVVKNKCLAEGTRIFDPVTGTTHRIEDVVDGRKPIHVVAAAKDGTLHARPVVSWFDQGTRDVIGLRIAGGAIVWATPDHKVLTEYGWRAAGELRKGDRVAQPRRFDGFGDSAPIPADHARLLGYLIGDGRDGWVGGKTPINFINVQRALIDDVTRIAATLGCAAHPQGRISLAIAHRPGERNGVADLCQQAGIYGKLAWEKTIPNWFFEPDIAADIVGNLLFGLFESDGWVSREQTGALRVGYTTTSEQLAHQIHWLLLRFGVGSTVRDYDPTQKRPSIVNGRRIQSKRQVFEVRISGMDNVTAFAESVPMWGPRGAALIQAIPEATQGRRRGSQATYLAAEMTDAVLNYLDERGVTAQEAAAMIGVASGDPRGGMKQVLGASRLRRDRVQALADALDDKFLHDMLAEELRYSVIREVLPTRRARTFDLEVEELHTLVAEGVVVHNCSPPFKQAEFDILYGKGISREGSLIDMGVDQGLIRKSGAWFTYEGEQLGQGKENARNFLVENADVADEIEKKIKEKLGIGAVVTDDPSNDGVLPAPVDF
PfHsp40 rescue: rescue of yeast from PfHsp40 toxicity, primary screen, S. cerevisiae, ATP luminescence; S. cerevisiae expressing PfHsp40, growth rescue; growth rescue, % at 12.5 µM; 340,000 compounds, 0.68% hits; in the data active = growth rescue above about 28%, passing the limit was not always enough; inconclusive = no clear call, values can overlap the other calls;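 also: yeast W303a lacking pdr1 and pdr3 grown in galactose medium; growth measured after three days at 30 °C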
Mtb hypoxia inh: PubChem AID 1159583; M. tuberculosis hypoxia-regulated fluorescent reporter, fluorescence; fluorescence inhibition, % (test concentration not listed); 300,000 compounds, 0.1% hits; in the data active = fluorescence inhibition mostly above about 23%, no sharp cut-off; inactive = mostly below about 17%
Mtb bLac sens: beta-lactam sensitization of Mtb H37Rv, H37Rv | 330,000 compounds, 0.27% hits | inhibition, % at 25 µM | AID 434955, 2010 | M. tuberculosis H37Rv growth with meropenem, percent inhibition; call rule not given here;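 also: growth measured after seven days incubation then overnight dye step; 0% = bacteria only wells and 100% = bacteria with antibiotic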
CCHF vOTU inh: CCHFV vOTU protease inhibitors, primary screen, biochemical, Pep-AMC substrate, fluorescence; inhibition, % at 11.5 µM; AID 651958, 2012; Crimean-Congo hemorrhagic fever virus L polyprotein viral ovarian tumor (vOTU) protease …; 370,000 compounds, 0.55% hits; in the data active = inhibition above about 30%; also: 0% = vehicle wells with enzyme and 100% = no enzyme wells
Numbers without * were called inactive; ? = inconclusive; / = no result shown.

SMILES | RecA splice inh | PfHsp40 rescue | Mtb hypoxia inh | Mtb bLac sens | CCHF vOTU inh
CS(=O)(=O)c1ccc(C(=O)Nc2ccc(N3CCOCC3)cc2)c(Cl)c1 | 1 | 0 | 5 | 2 | -18
CC(=O)c1ccc(NC(=O)COC(=O)C2C3CC4OC(=O)C2C4C3)cc1 (stereo unspecified) | 2 | 0 | 11 | -3 | 12
Cc1[nH]n(C(C)(C)C)c(=O)c1Sc1ccccc1 | 50* | 0 | 6 | 0 | 0
COc1ccc(S(=O)(=O)N(C(=O)c2ccncc2)c2ccc(OC(=O)c3ccncc3)cc2)cc1 | 17 | 515* | 4 | -10 | -3
COC(=O)c1ccc(NC2=C(Cl)C(=O)OC2OC(=O)c2ccccc2)cc1 (stereo unspecified) | 30* | 0 | 14 | 76 | 2
Cn1ncc2c(O/N=C(\N)c3ccc(C(C)(C)C)cc3)ncnc21 | 10 | 73* | / | -6 | /
O=C1CN(C(=O)COC(=O)c2ccc(Br)o2)c2ccccc2N1 | / | 0 | 26* | -5 | 12
O=C(N/N=C/c1ccncc1)c1cc2ccccc2cc1O | -99 | 187* | / | 3 | 12
COC(=O)COc1ccc(-c2ccccc2)cc1C=O | 2 | 64* | 6 | 99 | -11
O=C(c1ccc(COc2ccccc2Cl)o1)N1CCN(Cc2ccc3c(c2)OCO3)CC1 | 17 | -1 | 5 | 59 | 13
CC1CC(C)CN(C(=O)c2cccc(S(=O)(=O)Nc3cc(C(F)(F)F)ccc3Cl)c2)C1 (stereo unspecified) | 4 | 225* | 5 | 1 | 29
COc1ccc(C2CC(=O)C3=C(C2)NC(C)=C(C(=O)Nc2ccccc2C)C3c2coc3ccc(C)cc3c2=O)cc1OC (stereo unspecified) | / | 63* | 6 | 98 | -7
CC1CCN(c2nc3ccccn3c(=O)c2C=O)CC1 | 0 | 1 | 45* | -3 | 7
COc1ccc(NCc2nc3ccccc3n2CCOc2ccc(C)cc2)cc1 | 3 | 75* | 2 | 5 | 16
CCc1ccc([C@@H]2CC=C(C(=O)O)[C@H](c3cccc(Cl)c3)N2S(=O)(=O)c2ccc(C)cc2)cc1 | / | 156* | / | 1 | 15
Cc1cc([N+](=O)[O-])c2ccccc2[n+]1[O-] | -15 | 127* | / | 100 | /
CN(C)CCCNc1cc(C(C)(C)C)nc2c(-c3ccc(Cl)cc3)cnn12 | 16 | 44* | / | 100 | 6
Cc1cccc(N2C(=O)C(Oc3ccc(Cl)cc3Cl)C2C=O)c1C (stereo unspecified) | / | 280* | / | 0 | -2
CC1CN(c2ccc([N+](=O)[O-])c3cccnc23)CC(C)N1 (stereo unspecified) | 3 | 0 | 8 | 5 | 32*
FC(F)(F)c1cccc(N2CCc3cn[nH]c32)c1 | -1 | 292* | -7 | -16 | 1
O=C(Nc1ccc(Cl)cn1)c1cccc(S(=O)(=O)N2CCCCC2)c1 | 4 | 70* | 7 | / | -11
Cc1ccc(C(=O)NC(=S)Nc2ccccc2C(F)(F)F)cc1C | -1 | 32* | 1 | 4 | 13
COC(=O)COC(=O)c1ccccc1NC(=O)c1ccccc1 | 0 | 245* | -5 | 85 | 14
COc1ccc(C2CC(=O)N3CN(Cc4ccco4)CSC3=C2C#N)cc1 (stereo unspecified) | 6 | -1 | -7 | 1 | 9
CCCCOCCCNC(=O)C[C@H]1C[C@@]2(C(=O)OC)C(=C[C@H](C(C)C)O[C@@H]2C2CC2)N(Cc2ccco2)C1=O | / | / | / | / | 10
SMILES | RecA splice inh | PfHsp40 rescue | Mtb hypoxia inh | Mtb bLac sens | CCHF vOTU inh
O=C(/C=C/c1ccc(F)cc1)NC(=S)N1CCCCC1c1cccnc1 (stereo unspecified) | 5 | 0 | 7 | -5 | -4
O/N=C\c1ccccc1Oc1ccc(F)cc1 | 2 | 59* | / | -5 | 1
Cc1ccc(CNC(=O)CSc2ccc(-c3cccs3)nn2)cc1 | 1 | 0 | -4 | -8 | -1
CCOC(=O)COc1ccc(C(c2c(C)[nH][nH]c2=O)c2c(C)[nH][nH]c2=O)cc1 | -1 | -2 | 2 | 3 | -11
O=[N+]([O-])c1cc(Br)c(O)c(C=NNc2nnnn2-c2cccc3ccccc23)c1 | / | / | 4 | / | /
c1ccc(Cn2cc(-c3ccccc3)cn2)cc1 | / | 0 | / | 9 | 11
COC(=O)c1ccc(CSc2nc(C(F)F)cc(C)c2C#N)o1 | 5 | -2 | -1 | 5 | -8
COCC(=O)Oc1c(S(=O)(=O)c2ccc(C)cc2)c(C)nn1-c1ccccc1 | 6 | 157* | / | 1 | 0
O=C(Nc1cccc(O)c1)c1cccc(NC(=O)c2cccs2)c1 | 0 | -1 | 54* | -2 | -11
CCN(CC)c1ccc(/C=N/NC(=O)c2cccc(S(=O)(=O)N3CCOCC3)c2)c(O)c1 | -1 | 231* | / | 2 | 8
COCc1cc(C)nc(OCC(=O)NN=Cc2ccc(O)cc2O)c1C#N | / | / | 16 | / | /
Brc1ccc(Cn2c(-c3ccc(Br)o3)nc3ccccc32)o1 | 30* | 56* | 18 | / | 3
O=C1C=C(c2ccccc2)C(=O)N1Nc1ccccc1 | 0 | 264* | / | 86 | 5
COc1cc(SC)ccc1C(=O)Nc1ccc(C)cc1 | -1 | 147* | -3 | 91 | 5
COc1c(C(CC(C)C)OC(C)=O)ccc2c1C(=O)OCc1cc(C)cc(O)c1O2 (stereo unspecified) | 2 | 161* | / | -3 | 21
O=C(CSc1ccc(-c2ccccn2)nn1)N1CCCC1 | 1 | 91* | 2 | -6 | 11
O=C1C(Cl)=C(N2CCN(c3ccccc3[N+](=O)[O-])CC2)C(=O)c2ccccc21 | 0 | -1 | -3 | 8 | 85*
COc1ccc(OC)c(NC(=O)C(=O)NNC(=O)COc2ccc(Br)cc2C)c1 | -3 | -2 | 7 | 81 | 2
O=C1OCCN1C(=O)[C@H]1[C@H](c2ccc([N+](=O)[O-])cc2)C(c2ccc(F)cc2)=NN1c1ccc(Br)cc1 | / | 0 | -3 | / | 32*
CCOc1cc(/C=N/NC(=O)c2c(-c3ccccc3)noc2C)ccc1O | -3 | 0 | / | -5 | 6
O=S(=O)(c1ccccc1)[C@@]1(c2ccccc2)CC2ON=C(c3cccc(Br)c3)C2C1 (stereo partly specified) | / | / | 13 | / | /
Cc1c(Cl)cccc1NC(=O)CSCc1cc(=O)[nH][nH]1 | 85* | 0 | 0 | -9 | 9
Nc1nc(Cn2nnc(-c3ccccc3Cl)n2)nc(N2CCOCC2)n1 | 0 | 0 | -4 | -4 | -7
COc1cc(OC)cc(-c2sc3ccc(OC)cc3c2C#CC2(N)CCCCC2)c1 | / | 34* | / | 100 | 11
CCN(CC)C(=O)C1CC(=O)N(c2ccc(F)c(Cl)c2)C1 (stereo unspecified) | 1 | 40* | 13 | 0 | 11
CC1(C)CC[C@]2(C(=O)O)CC[C@]3(CO)C(=CCC4[C@@]5(C)CC(O)C(O)[C@@](C)(C(=O)O)C5CC[C@]43C)C2C1 (stereo partly specified) | / | / | 14 | / | /
Cc1cc(SC#N)cc(C)c1NC(=O)CCl | 13 | 17 | 13 | 58 | 8
CN(C)S(=O)(=O)c1ccc(C(=O)OCC(=O)NC(=O)NC2CCCC2)cc1 | / | -2 | 31* | -11 | 0
COc1cccc(N2C(CC(C)=O)c3cc(C(F)(F)F)ccc3S2(=O)=O)c1 (stereo unspecified) | / | / | -3 | / | /
O=S(=O)(Nc1ccc(-c2csc(-c3ccccc3)n2)cc1)c1ccc(F)cc1 | -3 | ? | / | 4 | 12
